# Records with an inconclusive call do not appear. Where a call stands in place of a potency, no number is given. Activity calls are given as the source filed them. Calls come from the whole dose curve; as a rule, active = well fitted curve in the direction sought with a large enough effect; inconclusive = small, poorly fitted or top-dose-only effect, or another doubt; inactive = no such curve, though single readings can be large; an effect the other way counts as inactive or inconclusive.
# How the values were obtained:
# [1] = Quantitative High-Throughput drug screen in 47 multiple myeloma cell lines against the NCATS MIPE library collection: ARD_JJKsccE7 cell viability assay (AID 1918929)
# Summary of the method: (§1)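 Myeloma cells (500 per well) were exposed to MIPE 4.0 compounds by pin transfer and incubated 48 hours at 37C, 5% CO2. Viability was read as ATP by CellTiter-Glo luminescence, normalised to DMSO (100%) and media-only (0%) wells.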
# [2] = Quantitative High-Throughput drug screen in 47 multiple myeloma cell lines against the NCATS MIPE library collection: Karpas620_DSMZ cell viability assay (AID 1918959); note: nearly all actives have a fitted effect of over 30% in size
# Summary of the method: (§2)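 We plated 500 myeloma cells per well, pinned in MIPE 4.0 compounds, and incubated for 48 hours at 37C. ATP was then quantified with CellTiter-Glo, with DMSO and media-only wells defining 100% and 0%.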
# [3] = Quantitative High-Throughput drug screen in 47 multiple myeloma cell lines against the NCATS MIPE library collection: KMM1_JCRB cell viability assay (AID 1918960); note: nearly all actives have a fitted effect of over 30% in size
# Summary of the method: (§3)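 Each line was plated at 500 cells/well and treated 48 h with library drugs. Viability came from CellTiter-Glo luminescence relative to DMSO and cell-free medium controls.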
# [4] = Quantitative High-Throughput drug screen in 47 multiple myeloma cell lines against the NCATS MIPE library collection: JIM3_ECACC cell viability assay (AID 1918963; note: nearly all actives have a fitted effect of over 35% in size)
# Summary of the method: as §2
# [5] = Quantitative High-Throughput drug screen in 47 multiple myeloma cell lines against the NCATS MIPE library collection: ARP1_JJKsccF8 cell viability assay (AID 1918928; note: nearly all actives have a fitted effect of over 40% in size)
# Summary of the method: as §3
# [6] = Quantitative High-Throughput drug screen in 47 multiple myeloma cell lines against the NCATS MIPE library collection: KHM11_PLB cell viability assay (AID 1918962); note: nearly all actives have a fitted effect of over 35% in size
# Summary of the method: as §2
# [7] = Quantitative High-Throughput drug screen in 47 multiple myeloma cell lines against the NCATS MIPE library collection: Karpas417_ECACC cell viability assay (AID 1918961); conditions: Karpas417 myeloma viability, CellTiter-Glo ATP luminescence, 48 h; viability (% of DMSO): at 45.8 µM (top of the series)
# Summary of the method: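 Viability readout: CellTiter-Glo luminescence following 5 min room-temperature incubation with reagent. Prior exposure: 48 h, 37C, humidified 5% CO2, 500 cells per well.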
# [8] = Quantitative High-Throughput drug screen in 47 multiple myeloma cell lines against the NCATS MIPE library collection: AMO1_DSMZ cell viability assay (AID 1918927; note: nearly all actives have a fitted effect of over 30% in size)
# Summary of the method: as §1
# [9] = Quantitative High-Throughput drug screen in 47 multiple myeloma cell lines against the NCATS MIPE library collection: JIM1_ECACC cell viability assay (AID 1918964)
# Summary of the method: as §1
# Potency is the fitted concentration of half-maximal effect.
structure (smiles),measurement,setting,value
Cc1ccccc1C(C(=O)NC1CCCCC1)N(C(=O)CNc1ccc(C#N)cc1)c1cccc(F)c1 (centres undefined),Potency,[1],inactive
same,Potency,[2],inactive
same,Potency,[3],inactive
same,Potency,[4],inactive
CC1(C)CC(=O)c2c(C(F)(F)F)nn(-c3ccc(C(N)=O)c(NC4CCC(O)CC4)c3)c2C1 (centres undefined),Potency,[5],0.132 µM (active)
same,Potency,[1],inactive
same,Potency,[4],0.105 µM (active)
CN1CCC[C@H]1CCO[C@](C)(c1ccccc1)c1ccc(Cl)cc1,Potency,[5],inactive
same,Potency,[1],inactive
same,Potency,[3],inactive
CN1CCc2c(n(Cc3ccc(C(=O)NO)cc3)c3ccccc23)C1,Potency,[5],18.7 µM (active)
C[C@@H]1[C@H](C)CC[C@]2(C(=O)O)CC[C@]3(C)C(=CC[C@@H]4[C@@]5(C)CC[C@H](O)C(C)(C)[C@H]5CC[C@]43C)[C@@H]12,Potency,[5],42.9 µM (active)
same,Potency,[2],inactive
same,Potency,[3],inactive
same,Potency,[6],inactive
same,Potency,[4],inactive
C=CC[N+]1([C@H]2C[C@H]3[C@@H]4CC[C@H]5C[C@H](O)[C@@H](N6CCOCC6)C[C@]5(C)[C@@H]4CC[C@]3(C)[C@H]2OC(C)=O)CCCC1,Potency,[1],inactive
same,Potency,[2],inactive
same,Potency,[3],inactive
same,Potency,[7],inactive
same,Potency,[6],inactive
same,Potency,[4],inactive
O=C(C=Cc1ccc(O)cc1)c1ccc(O)cc1O,Potency,[8],10.5 µM (active)
same,Potency,[4],20.9 µM (active)
same,Potency,[9],4.69 µM (active)
O=C(Nc1ccccc1)Nc1ccc(-c2ccc(C(=O)[C@H]3CCC[C@H]3C(=O)O)cc2)cc1,Potency,[5],inactive
same,Potency,[2],13.2 µM (active)
same,Potency,[3],7.43 µM (active)
same,Potency,[6],inactive
same,Potency,[4],inactive
C[C@]12CCC3=C4CCC(=O)C=C4CC[C@@H]3[C@H]1CC[C@@]2(O)CC#N,Potency,[5],inactive
same,Potency,[6],inactive
same,Potency,[4],inactive
CC(C)CNc1ccnc(NCc2csc(-c3ccccc3)n2)n1,Potency,[1],5.9 µM (active)
same,Potency,[2],5.26 µM (active)
same,Potency,[3],7.43 µM (active)
same,Potency,[6],9.35 µM (active)
same,Potency,[4],5.26 µM (active)
same,Potency,[9],11.8 µM (active)
CN(C)S(=O)(=O)c1ccc2c(c1)C(=Cc1cc3c([nH]1)CCCC3)C(=O)N2,Potency,[1],8.33 µM (active)
same,Potency,[2],1.87 µM (active)
same,Potency,[3],inactive
same,Potency,[7],1.32 µM (active)
same,Potency,[4],11.8 µM (active)

# Reference: PubChem BioAssay (NCATS)
